{"source": "PubChem BioAssay AID1822", "about": "(The Scripps Research Institute Molecular Screening Center, 2009)", "note": "The whole screen tested about 290,000 compounds, of which about 3,500 (1.2%) were called active. What follows is part of a selection rich in actives, with near analogues and random picks from the rest. Values without a mark were called inactive.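 How the source made its calls: active means inhibition above the campaign mean inhibition over all tested compounds plus 3 SD (cut at about 28% in these data); inactive means the rest.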", "data": [{"tested_on": "M18 aspartyl aminopeptidase (Plasmodium falciparum 3D7)", "experiment": "PfM18AAP inhibitors, malaria aminopeptidase, primary screen, biochemical, QFRET, recombinant enzyme (AID 1822);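 further: 0% = plate median of test compound wells and 100% = 2 mM ZnCl2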", "conditions": "H-Glu-NHMec fluorogenic cleavage, at 7.35 µM, active compounds read high", "values": [{"compound": "Cc1c(C)c(C)c2[nH]c(=S)[nH]c2c1C", "inhibition": "-2.04%"}, {"compound": "COc1ccccc1N1CCN(C(=O)CSc2ncnc3c2cnn3-c2ccc(C)c(C)c2)CC1", "inhibition": "-5.63%"}, {"compound": "NS(=O)(=O)c1ccc(Nc2nc(-c3ccccc3)cs2)cc1", "inhibition": "2.74%"}, {"compound": "COc1ccc(OC)c(C(O)c2nc3ccccc3n2C)c1", "note": "(stereo unspecified)", "inhibition": "2.35%"}, {"compound": "CC(=O)c1ccc(NC(=O)Nc2ccc([N+](=O)[O-])cc2C)cc1", "inhibition": "-10.5%"}, {"compound": "O=C(Nc1ccc2sc3ccccc3c(=O)c2c1)c1ccccc1Cl", "inhibition": "3.74%"}, {"compound": "NNc1nc2c(Cl)cccc2s1", "inhibition": "28.1% (active)"}, {"compound": "O=S(=O)(c1ccc(NC(=S)NN=C(C2CC2)C2CC2)cc1)N1CCOCC1", "inhibition": "34.2% (active)"}, {"compound": "CCC(=O)NC(Nc1cc(C)ccn1)(C(F)(F)F)C(F)(F)F", "inhibition": "-6.4%"}, {"compound": "CCn1nc(C)c(CNC(=O)C2CCC(=O)N(Cc3cccc(F)c3)C2)c1C", "note": "(stereo unspecified)", "inhibition": "-1.99%"}, {"compound": "O=C(Oc1ccc(Br)cc1C(=S)N1CCOCC1)c1cccc([N+](=O)[O-])c1", "inhibition": "36.5% (active)"}, {"compound": "COCCn1c(SCc2nnc(-c3ccc(OC)c(OC)c3)o2)nc2sc3c(c2c1=O)CCC3", "inhibition": "-13.2%"}, {"compound": "CC1CCN(C(=O)c2ccc(CSc3ccc(Cl)cc3)cc2)CC1", "inhibition": "-3.98%"}, {"compound": "O=c1[nH]c(NCCO)nnc1Cc1ccc(Cl)cc1", "inhibition": "5.33%"}, {"compound": "Cc1cccc(NC(=O)N2CCCCCC2)c1C", "inhibition": "-13.5%"}, {"compound": "COC(=O)C1CCN(C(=O)c2ccc3oc(Cc4ccc(Cl)cc4)nc3c2)CC1", "inhibition": "6.38%"}, {"compound": "COc1cccc(NC(=S)NCCCN2CCOCC2)c1", "inhibition": "-6.09%"}, {"compound": "Oc1c(C(c2ccco2)N2CCC3(CC2)OCCO3)sc2ncnn12", "note": "(stereo unspecified)", "inhibition": "35.8% (active)"}, {"compound": "COc1ccccc1OCc1nc2ccccc2s1", "inhibition": "2.93%"}, {"compound": "Cc1cc(C)n(-c2ccc(NC(=O)C3CCCCN3C(=O)c3cccs3)cc2)n1", "note": "(stereo unspecified)", "inhibition": "10.7%"}, {"compound": "CCOC(=O)C1(CCOc2ccccc2)CCN(Cc2ccc(C#CCCO)cc2)CC1", "inhibition": "3.95%"}, {"compound": "Cc1ccc(-c2n[nH]c(=S)n2/N=C/c2cc3c(cc2[N+](=O)[O-])OCO3)cc1", "inhibition": "17.7%"}, {"compound": "COc1ccccc1C(=O)Nn1cnnc1", "inhibition": "18.1%"}, {"compound": "COc1cc(/C=N/Nc2ccc(C)cc2)cc(Br)c1O", "inhibition": "18.2%"}, {"compound": "CNc1nnc(-c2ccco2)s1", "inhibition": "-6.9%"}, {"compound": "O=c1[nH]c(=S)[nH]c2[nH]c(=S)[nH]c12", "inhibition": "43.7% (active)"}, {"compound": "COc1cccc(CC(=O)Nc2nc(-c3ccc(OC)c(OC)c3)cs2)c1", "inhibition": "-8.12%"}, {"compound": "ONC(=Nc1ccccc1)c1ccccc1Cl", "inhibition": "40.1% (active)"}, {"compound": "CC(=O)N/N=C/c1cc2c(cc1[N+](=O)[O-])OCO2", "inhibition": "6.95%"}, {"compound": "NC(=S)N/N=C/c1coc2cc(Cl)ccc2c1=O", "inhibition": "50.2% (active)"}, {"compound": "COc1ccc(CN2CCCC(N3CCc4ccccc4C3)C2)c(O)c1", "note": "(stereo unspecified)", "inhibition": "1.47%"}, {"compound": "CCOC(=O)c1c(C)[nH]c(C)c1S(=O)(=O)NCCCc1ccco1", "inhibition": "-16.1%"}, {"compound": "CCOC(=O)N1CCN(S(=O)(=O)c2ccc(Br)cc2)CC1", "inhibition": "-5.88%"}, {"compound": "CC(C)c1ccc(NC(=O)[C@@H](NC(=O)N2CC(=O)Nc3ccccc32)C(C)C)cc1", "inhibition": "-1.48%"}, {"compound": "CCOC(=O)c1c(NC(=S)NC(=O)c2ccco2)sc2c1CCCC2", "inhibition": "6.75%"}, {"compound": "CC(C)=C(NC(=O)c1ccccc1)C(=O)N/N=C(\\C)c1ccccc1O", "inhibition": "-2.21%"}, {"compound": "O=C(Nc1ccccc1Cl)Nc1cccc2cccnc12", "inhibition": "6.47%"}, {"compound": "Cc1ccsc1/C=N/n1c(=S)[nH]nc(C)c1=O", "inhibition": "2.51%"}, {"compound": "Cc1ccc2nc(-c3ccncc3)cc(C(=O)Nc3ccncc3)c2c1", "inhibition": "1.48%"}, {"compound": "Cc1cc(C)nc(Nc2cc([N+](=O)[O-])ccc2C)n1", "inhibition": "-2.82%"}, {"compound": "COc1ccc(C(=O)N2CCCN(C)CC2)c(OC)c1", "inhibition": "-1.62%"}, {"compound": "Cc1ccc(C(=O)NC(=S)NCCN2CCOCC2)cc1", "inhibition": "-7.16%"}, {"compound": "Cc1c(CN2CC[C@@H](N3CCN(c4ccccn4)CC3)[C@H](O)C2)[nH]c2ccc(F)cc12", "inhibition": "9.87%"}, {"compound": "O=C(NCCO)C(=O)NCC(c1ccc2c(c1)OCO2)N1CCN(c2ccc(F)cc2)CC1", "note": "(stereo unspecified)", "inhibition": "2.98%"}, {"compound": "COc1cc(Nc2nc3ccc(Cl)cc3n3cnnc23)cc(OC)c1OC", "inhibition": "-5.42%"}, {"compound": "CCOc1ccc(C2C3=C(CCCC3=O)N(CC(=O)O)C3=C2C(=O)CCC3)cc1", "inhibition": "32.6% (active)"}, {"compound": "CCN1/C(=C/c2ccc3ccc(C)cc3[n+]2CC)Sc2ccccc21", "inhibition": "-2.79%"}, {"compound": "Cc1nn(-c2ccccc2)c(C)c1NC(=O)COc1ccc(Cl)cc1Cl", "inhibition": "-6.26%"}, {"compound": "Cc1c(/C=N\\NC(=O)c2cc3ccccc3o2)c2ccccc2n1C", "inhibition": "0.69%"}, {"compound": "O=C(Nc1ccnn1C1CCN(Cc2cccc(OCCO)c2)CC1)C1CCCC1", "inhibition": "-3.2%"}, {"compound": "CCn1c(SCC(=O)NNC(=O)c2ccc(OC)cc2)nnc1C(C)C", "inhibition": "4.07%"}, {"compound": "Cc1ccc(C)c(NC(=S)NNC(=S)Nc2ccc(C(C)C)cc2)c1", "inhibition": "3.44%"}, {"compound": "O=C(COc1ccccc1Cl)Nn1cnnc1", "inhibition": "31% (active)"}, {"compound": "O=C(OCc1ccc([N+](=O)[O-])cc1)C1CC(=O)N(Cc2ccccc2Cl)C1", "note": "(stereo unspecified)", "inhibition": "-11.3%"}, {"compound": "CCN(CC)c1ccc2cc(C(N)=O)/c(=N\\NC(=O)c3ccncc3)oc2c1", "inhibition": "17.2%"}, {"compound": "Cc1cc(-c2ccc(/C=N/n3cnnc3)o2)c([N+](=O)[O-])cc1C", "inhibition": "44.5% (active)"}, {"compound": "Cc1nccn1CC(=O)N/N=C/c1ccc(O)c(O)c1", "inhibition": "59.7% (active)"}, {"compound": "CCS(=O)(=O)c1cc([N+](=O)[O-])c(Sc2ccccc2N)s1", "inhibition": "38.9% (active)"}, {"compound": "COc1ccc(OCc2nnc3n2N=C(c2ccccc2)C(CC(=O)O)S3)cc1", "note": "(stereo unspecified)", "inhibition": "33.1% (active)"}, {"compound": "O=C1c2cccc3c([N+](=O)[O-])ccc(c23)C(=O)N1CC1CCCO1", "note": "(stereo unspecified)", "inhibition": "4.32%"}, {"compound": "CC1(C)CC(=O)C=C(Nc2ccccc2)C1", "inhibition": "-2.72%"}]}]}
